# Results taken from PubChem BioAssay.
# Values joined by “and” are separate entries in the source; they are usually repeats but may differ in a detail not shown here. Equal entries are not always repeated.
# Target: Concanavalin-A (Canavalia ensiformis) (UniProt P02866)
# Assay: compounds binding concanavalin A lectin – biochemical, small-molecule microarray, Alexa647 label, 635 nm, artefact control for SMM control protein annotation, primary screen (AID 1127);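 further: z combines 667 nm emission intensity with signal-to-noise across three replicate slides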
# Settings: ConA-A647 binding fluorescence, higher = more signal
# Concanavalin-A (Canavalia ensiformis), sequence (P02866 whole entry, looked up): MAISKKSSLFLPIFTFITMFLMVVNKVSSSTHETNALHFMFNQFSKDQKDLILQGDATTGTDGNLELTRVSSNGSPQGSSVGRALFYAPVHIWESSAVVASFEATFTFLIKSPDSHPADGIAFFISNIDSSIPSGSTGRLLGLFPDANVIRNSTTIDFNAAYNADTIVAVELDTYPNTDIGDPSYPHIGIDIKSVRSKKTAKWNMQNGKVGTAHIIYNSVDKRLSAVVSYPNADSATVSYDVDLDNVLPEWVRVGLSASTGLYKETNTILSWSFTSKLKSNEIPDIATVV
row,SMILES,composite z-score
1,C=CCN(CCCCC)C(=O)C(c1cccs1)N(C(=O)/C=C\C(=O)O)c1ccc(CCO)cc1 (configuration not stated),-0.222 and -0.806
2,C[C@@H](c1ccccc1)N1C(=O)[C@H]2[C@H]3[C@H](O)[C@H](O)CC(=O)[C@@H]3CC[C@H]2C1=O,0.583
3,CO[C@H]1COC(=O)[C@H](C)NC(=O)CC=C[C@@H](C)[C@H](OC)COC(=O)CC=C[C@@H]1C,-1.85
4,CCOC(=O)C[C@H]1[C@H](OC(=O)c2ccccc2-c2ccccc2)[C@@H](NC(=O)c2ccccc2)c2cc(OCCCO)ccc2N1C(=O)c1ccc2ccccc2n1,0.436 and 1.04
5,C=CCN(C(=O)C1N(CCOCCO)C(=O)C2C(C(=O)O)C3C=CC21O3)C(C)(C)C (configuration not stated),-0.455 and -0.884
6,CCCNC(=O)OC[C@H]1O[C@H](CCON=C(C)CCC(=O)OC[C@H]2O[C@H](C#Cc3ccccc3)C=C[C@@H]2Oc2ccc(C)cc2)C=C[C@@H]1Oc1ccc(OC)cc1,0.154
7,CCOC(=O)c1ccc(NC(=O)O[C@H]2[C@H](OC(=O)Nc3ccccc3)[C@H](OC(=O)Nc3ccccc3)[C@@H](OC)O[C@@H]2CO)cc1,1.19 and 1.15
8,O=C1NC(=O)C2C1C=CC(C(O)c1ccc([N+](=O)[O-])cc1)N2Nc1ccc(Cl)cc1Cl (configuration not stated),0.738 and 0.461
9,CC(C)=NO[C@@H](C)c1cc(-c2c(C)cc(C)cc2C)no1,0.154
10,CC(C)=NOCc1ccc(-c2cn([C@@H]3COC[C@H]3O)nn2)cc1,0.0843
11,C=CC[C@@H](O)c1ccc(O)c2ccccc12,0.89 and 0.565
12,C[C@@H]1CC[C@@H](C(=O)O)N[C@H]1c1ccc(-c2ccco2)cc1,0.529
13,COC(=O)c1c2oc(c1C(=O)OC)C(=O)N[C@@H](Cc1ccccc1)Cn1cc(nn1)C1(CCCCC1)NC(=O)N[C@H](CO)CC2,0.634 and 0.427
14,C=C[C@@H](OC)[C@H](O)c1ccc(OC)c(O)c1,-0.847 and -1.4
15,C=CCN(CCCCC)C(=O)C1N(CCCCCCO)C(=O)C2C(C(=O)O)C3C=CC21O3 (configuration not stated),-0.556 and -1.47
16,C=CCN(C(=O)C(c1cccs1)N(C(=O)/C=C\C(=O)O)C(C)(C)CO)C(C)(C)C (configuration not stated),-0.625 and -0.54
17,Cc1ccc(S(=O)(=O)OC[C@@H]2CN3[C@@H](CC[C@@H](C)[C@@H]3c3ccc(Br)cc3)C(=O)O2)cc1,0.446 and 0.54
18,CC(C)[Si]1(C(C)C)OCc2cc(CCCc3cc4c(c(CCc5ccccc5)n3)[Si](C(C)C)(C(C)C)OC4)nc(CCc3ccccc3)c21,-1.42 and 0.124
19,C=CCN(Cc1ccccc1)C(=O)C1N(c2c(Cl)cccc2CO)C(=O)C2C(C(=O)O)C3C=CC21O3 (configuration not stated),-1.31 and -1.79
20,COc1ccc(-c2ccc3c(n2)CCCN3CC(O)CN2CCCc3nc(-c4ccc(Br)cc4)ccc32)cc1 (configuration not stated),0.677 and 0.632
21,COc1ccc(O[C@H]2C=C[C@@H](c3ccccc3)O[C@@H]2COC(=O)CCC(C)=NO[C@H](C)c2cn([C@H](CO)Cc3ccccc3)nn2)cc1,-0.0163 and -0.0252
22,C=CCN1C(=O)[C@]2(O[C@H](CCn3cc(CCO)nn3)[C@@H]([Si](C)(C)c3ccc(OC)cc3)[C@@H]2C)c2cc(N3C(=O)c4cccc5cccc3c45)ccc21,1.08 and 1.06
23,C=CCN(CCCCC)C(=O)C(c1cccs1)N(C(=O)/C=C\C(=O)O)c1c(Cl)cccc1CO (configuration not stated),-0.906 and -1.52
24,C=C[C@@H](OC)[C@H](O)c1ccc(O)c(F)c1,-0.904 and -1.04
25,C[N+](C)(C)CCCCNC(=O)[C@@H]1C[C@@H]2C(=O)N[C@@H](CCCC[N+](C)(C)C)C(=O)N2[C@@H]1c1cccc(OCCO)c1,1.13 and 0.657
26,C=CC[C@@H](O)c1ccc(OCCO)cc1,-0.831 and -1.48
27,CCCNC(=O)OC[C@H]1O[C@H](CCON=C(C)CCN2CCc3nc(-c4ccccc4)c(-c4ccccc4)cc3C2)C=C[C@@H]1Oc1ccc(OC)cc1,0.472
